Mtb bLac sens: beta-lactam sensitization of Mtb H37Rv, H37Rv; M. tuberculosis H37Rv growth with meropenem, percent inhibition; inhibition, % at 25 µM; 0.27% of 330,000 active; AID 434955, 2010; call rule not given here;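 also: growth measured after seven days incubation then overnight dye step; 0% = bacteria only wells and 100% = bacteria with antibiotic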
FadD28 FP inh: inhibitors of FadD28 bisubstrate probe binding, primary screen, biochemical, fluorescence polarization, single point; 0.22% of 360,000 active; AID 588549, 2011; inhibition, % at 12.5 µM; Mycobacterium tuberculosis FadD28 fatty-acid-AMP ligase; in the data active = inhibition above about 8.5%, passing the limit was not always enough
Rv3671c inh: Rv3671c serine protease inhibitors, primary screen, biochemical, fluorescence polarization, M. tuberculosis H37Rv; 0.048% of 320,000 active; P9WHR9; AID 2606, 2010; inhibition, % at 5.96 µM; in the data active = inhibition above about 38%;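 also: extracellular domain of Rv3671c used as enzyme; 0% = enzyme with DMSO and 100% = no enzyme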
Target sequence (P9WHR9 whole entry, looked up, the tested form may be a part): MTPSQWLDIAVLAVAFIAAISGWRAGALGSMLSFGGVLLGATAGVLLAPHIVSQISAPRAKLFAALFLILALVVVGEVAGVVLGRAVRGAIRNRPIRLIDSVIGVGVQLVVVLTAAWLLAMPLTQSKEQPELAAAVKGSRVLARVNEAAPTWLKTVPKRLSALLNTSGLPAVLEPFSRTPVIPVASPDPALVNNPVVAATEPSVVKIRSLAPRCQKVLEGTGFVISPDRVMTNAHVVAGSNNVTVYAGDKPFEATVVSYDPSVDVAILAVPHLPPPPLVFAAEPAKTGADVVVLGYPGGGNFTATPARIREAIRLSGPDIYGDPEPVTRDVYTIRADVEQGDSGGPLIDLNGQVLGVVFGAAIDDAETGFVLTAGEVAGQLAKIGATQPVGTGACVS
Mtb UGM inh: M. tuberculosis UGM enzyme inhibitors, primary screen, biochemical, fluorescence polarization, single point | UDP-galactopyranose mutase (Mycobacterium tuberculosis (strain ATCC 25618 / H37Rv)), … | purified UGM, fluorescence polarization probe displacement | inhibition, % at 10 µM | 0.06% of 320,000 active | AID 504406, 2011; in the data active = inhibition above about 10%, passing the limit was not always enough
GDH-TPI inh: GDH-TPI coupling enzyme inhibitors, primary screen, artefact control for M. tuberculosis FBA inhibitor project, biochemical, absorbance, full deck; GDH-TPI coupled enzyme counterscreen, NADH absorbance; inhibition, % at 4.8 µM; 1.2% of 360,000 active; AID 588335, 2011; in the data active = inhibition above about 30%;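 also: 0% = DMSO wells and 100% = wells lacking the enzyme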
Mtb FBA inh: Mtb FBA enzyme inhibitors, primary screen, biochemical, fluorescence, strain H37Rv. Fructose-bisphosphate aldolase (Mycobacterium tuberculosis (strain ATCC 25618 / H37Rv)), …. purified M. tuberculosis FBA, fluorescence read-out. inhibition, % at 1 µM. 2.3% of 360,000 active. AID 588726, 2011; in the data active = inhibition above about 27%;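 also: 0% = vehicle and 100% = reference inhibitor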
The depositor's hits bear a star; ? = inconclusive; . = not tested or not shown; + = active, no number. Most compounds without a hit are left out; they make up all but 3.7% or so of the library.

SMILES	Mtb bLac sens	FadD28 FP inh	Rv3671c inh	Mtb UGM inh	GDH-TPI inh	Mtb FBA inh
CN=C1c2cc3c(Br)c(OC)ccc3n2CCN1C	35	0	-2	1	32*	0
CC(C)(C)OC(=O)N(Cc1ccccc1)Cc1ccccc1OCc1ccc(NC(=O)C2CCC2)cc1	.	-1	.	.	6	-5
COc1ccc(N=CC2=C(O)CCCC2=O)cc1	96	-3	-2	-3	37*	-2
Cc1ccc(-c2nnc(Nc3ccc(C(=O)N(C)C)cc3)c3ccccc23)cc1S(=O)(=O)NCC1CCCO1 (stereo not drawn)	2	-3	-10	1	16	0
CN(C(=O)c1cccc(NC(=O)Cc2ccc(NC(=O)C3CCN(C(=O)c4ccccc4)CC3)cc2)c1)C1CCCCC1	.	-2	.	.	7	0
Cc1cc(=O)oc2cc(NS(=O)(=O)c3ccccc3)ccc12	2	-1	-3	-1	37*	.
CCOP(=O)(OCC)c1nc(-c2cccc3ccccc23)oc1N1CCCCC1	6	-2	4	1	2	175*
O=C(NCc1ccncc1)C(=O)NCC1OCCN1S(=O)(=O)c1ccccc1 (stereo not drawn)	.	-1	.	.	5	-2
O=C(O)CCn1c(-c2ccccn2)nc2ccccc21	2	1	3	-3	0	27*
Nc1ccccc1SC/C=C/CSc1ccccc1N	-7	3	6	3	11	2
CCCC(C)(C)C(=O)N1CCC1(C)C(=O)Nc1ccc2c(c1)OCCO2 (stereo not drawn)	.	-4	.	.	-6	-2
CC(=O)OCC1OC(c2ccccc2)C(OC(C)=O)C(OC(C)=O)C1OC(C)=O (stereo not drawn)	-11	0	-18	0	-4	0
COc1ccc(C2=Nc3ccccc3NC(=O)C2N(C(=O)c2ccnc3ccccc23)c2ccccc2)cc1 (stereo not drawn)	.	1	.	.	.	-1
COCCNC(=O)/C(C#N)=C/c1cc(Br)c(O)c(OC)c1	-5	-1	-5	3	3	-18
CCc1cc(=O)oc2c(CN3CCCC3)c(O)c(Cl)cc12	-12	2	5	1	26	+
COc1ccc(CNC(=O)CN(c2ccc(C)cc2)S(=O)(=O)c2c(C)nn(C)c2C)cc1	1	-1	-5	-1	-2	1
Cn1c(=O)c2cc(NC(=O)NCc3ccccc3)ccc2n1Cc1cccc(C(F)(F)F)c1	.	-2	.	.	12	138*
Cc1ccnc(N2C(=O)c3cccc4c([N+](=O)[O-])ccc(c34)C2=O)c1	101	-4	-1	-1	33*	5
O=C1c2ccccc2NC(c2ccncc2)N1c1ccccn1 (stereo not drawn)	2	-2	2	-1	3	54*
C/C(=N\Nc1cc(C(F)(F)F)ccc1Cl)c1ccncc1	88	-1	-6	-3	5	1
COc1ccc(/C=N/NC(=O)c2ccc(NS(=O)(=O)c3cccs3)cc2)cc1	-1	-4	-3	3	51*	0
CSc1cc(-c2ccc(Cl)cc2)[nH]c(=O)c1C#N	-2	1	1	1	-1	13
COc1ccc(S(=O)(=O)N2CCOCC2)cc1NC(=O)C1CCCCN1S(=O)(=O)c1ccccc1 (stereo not drawn)	.	-2	.	.	3	-1
Cc1ccc(NC(=O)CN2C(=O)S/C(=C\c3ccc(-c4cccc(C(=O)O)c4C)o3)C2=O)cc1C	.	12*	.	.	14	0
O=C(NNC(=O)c1cc(F)c(F)cc1Cl)c1ccc(NS(=O)(=O)c2cccs2)cc1	3	1	-9	2	4	1
SMILES	Mtb bLac sens	FadD28 FP inh	Rv3671c inh	Mtb UGM inh	GDH-TPI inh	Mtb FBA inh
O=C(N/N=C/c1c[nH]c2ccccc12)c1cc(Cl)ccc1O	2	16*	11	4	29	17
O=c1[nH]cc(C=NNc2ccccc2)c(=O)[nH]1	.	-3	.	.	.	3
Cn1nc(C(=O)OCC(=O)Nc2ccccc2OC(F)F)c2ccccc2c1=O	0	-4	-9	1	-6	-2
Oc1ccc(/C=N/NC(=S)Nc2cccnc2)c(O)c1O	.	0	.	.	37*	-9
Cc1ccc(S(=O)(=O)N(C)C)cc1NC(=O)c1cc(-c2ccco2)nc2ccccc12	-4	-2	-5	-1	10	45*
CCCNc1c(NC(=O)C2CCC(C)CC2)c(=O)oc2ccccc12 (stereo not drawn)	?	-3	4	-2	-1	-1
CSc1ccc(/C=N/NC(=O)c2ccc(O)cc2)cc1	3	0	-5	1	55*	8
COc1ccc(-c2c(C)c3cc(O)ccc3oc2=O)cc1	3	-2	-15	1	16	1
COc1cccc(C(O)c2ncc(-c3ccccc3OC)[nH]2)c1 (stereo not drawn)	.	-1	.	.	9	0
COc1ccc(/C=N/Nc2cc(=O)n(C)c(=O)n2C)cc1OC	1	0	-12	2	34*	13
CC1(C(=O)NS(=O)(=O)c2ccccc2Cl)CCN1C(=O)CC1CC1 (stereo not drawn)	.	0	.	.	-7	3
S=c1nc(-c2ccccc2)n(-c2ccccc2)[nH]1	-1	-5	-4	1	-6	5
COc1ccc([C@H]2CC(=O)C=C(c3cc4ccccc4s3)C2)cc1OC	7	-3	-5	0	33*	0
CC1CCCC(NC(=O)CSc2ncccn2)C1C (stereo not drawn)	-13	-1	0	-1	19	4
Cc1ccc([N+](=O)[O-])cc1-c1ccc(/C=N/NC(=O)CN2CCOCC2)o1	38	1	2	2	40*	3
CCOC(=O)C1=CCN(S(=O)(=O)c2ccccc2Br)C1c1ccc(Cl)c(Cl)c1 (stereo not drawn)	.	-1	.	.	.	2
Cn1cncc1C#Cc1ccc2cc(C(C)(C)O)oc(=O)c2c1	-6	-1	-8	2	31*	14
CSc1ccc(CN2CCC(C)(Oc3ccc(-n4ccnc4)cc3)C2)cc1 (stereo not drawn)	.	-4	.	.	4	-2
Cc1nn(C)cc1/C=C/C(=O)c1ccccc1	.	-2	1	0	36*	0
N#C/C(=C\c1ccc(OCc2ccc(F)cc2)cc1)C(=O)Nc1cccc(C(=O)O)c1	48	-5	-8	-3	73*	-6
CCNC(=S)N/N=C(\C)c1ccc(Cl)s1	96	-3	3	-2	31*	-1
COc1ccc(CNC(=O)Nc2cccc(C(F)(F)F)c2)cc1OC	-10	-3	-6	1	4	2
COc1cc(/C=N/N(C)C)cc(Br)c1O	-8	-1	-15	2	32*	3

Screening results deposited in PubChem by several laboratories.
